# According to the supplement of paper PMC7156485:
# System: HCC1569
# Assay: H1.0 immunofluorescence intensity relative to DMSO (% of DMSO); higher = stronger H1.0 induction, active = 140 or more
# Conditions: concentration: 10 µM; 24 h
# How it was run: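 Treatment: HCC1569 and TDF cells, 800 per well in 384-well plates with RPMI and 10% FBS, were given compounds at 10 µM for 24 h at 37 °C, in triplicate. Readout: after 3.7% formaldehyde fixation, cells were stained with a rabbit anti-H1.0 antibody, an AlexaFluor 647 secondary and DAPI. Reported values are H1.0 nuclear intensity or cell number as percent of the plate control, taken as the median of replicates, with positional smoothing for HCC1569.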
# 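Note: TDF is a line of transformed human dermal fibroblasts of mesenchymal origin.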
row,SMILES,H1.0 immunofluorescence intensity
1,NCC(CP(=O)(O)O)c1ccc(Cl)cc1 (stereo not drawn) [Phaclofen],79.9 (inactive)
2,Br.C=CCN1CCc2cccc3c2C1Cc1ccc(O)c(O)c1-3 (stereo not drawn) [R(-)-N-Allylnorapomorphine hydrobromide],110 (inactive)
3,NC(=O)CN1CCCC1=O [Piracetam],103 (inactive)
4,"CC(=O)C1CCC2C3CCC4CC(O)CCC4(C)C3C(=O)CC12C (stereo not drawn) [5alpha-Pregnan-3alpha-ol-11,20-dione]",98.7 (inactive)
5,CN1C2CCC1CC(O)C2 (stereo not drawn) [Tropine],90 (inactive)
6,C=CCN1CC(C)N(C(c2ccc(C(=O)N(CC)CC)cc2)c2cccc(OC)c2)CC1C (stereo not drawn),87.8 (inactive)
7,N#CC(C#N)=Cc1ccc(O)c(O)c1 [Tyrphostin 23],102 (inactive)
8,O=C1C=CC(=O)C=C1 [p-Benzoquinone],93.3 (inactive)
9,CCCN(CCC)C1CCc2ccc(O)cc2C1 (racemic),95.4 (inactive)
10,C[N+]1(C)C2CCC1CC(OC(=O)C(CO)c1ccccc1)C2.[Br-] (stereo not drawn) [Atropine methyl bromide],93.9 (inactive)
11,Cl.O=c1[nH]oc2c1CCNC2 [THIP hydrochloride],86.1 (inactive)
12,"CC(N)C(O)c1ccc(O)c(O)c1 (single isomer, unassigned; (-)) [(-)-alpha-Methylnorepinephrine]",93.1 (inactive)
13,"NC(Cn1oc(=O)[nH]c1=O)C(=O)O (single isomer, unassigned; (+)) [(+)-Quisqualic acid]",103 (inactive)
